The values below come from the supplement of paper PMC11634586.

Counter-ions that a name gives are not always drawn. Unmarked numbers belong to inactive results.

This assay concerns NCI-H1688. The assay is described as follows: inhibition of cell viability relative to untreated control (fraction); higher = stronger growth inhibition, active = 0.5 or more. The following applies: 30 µM; 24 h. In outline:
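Viability of NCI-H1688 small cell lung cancer cells was assessed with Cell Counting Kit-8 by absorbance at 450 nm, in triplicate, after a 24 h exposure to a natural compound library (TargetMol) at 30 µM at 37°C and 5% CO2. The cells had been seeded at 3 × 10^3 cells/well in 96-well plates 24 h before treatment. Inhibition of cell viability is reported as a fraction, derived from viability normalised against untreated cells.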

For the compound `C[C@H](CCC(=O)O)[C@H]1CC[C@H]2[C@@H]3[C@H](O)C[C@@H]4C[C@H](O)CC[C@]4(C)[C@H]3CC[C@]12C` [Chenodeoxycholic acid], the “inhibition of cell viability” value is 0.152.

Take `C[C@H]1O[C@@H](O[C@H]2[C@@H](O)C[C@H](O[C@H]3[C@@H](O)C[C@H](O[C@H]4CC[C@@]5(C)[C@H](CC[C@@H]6[C@@H]5CC[C@]5(C)[C@@H](C7=CC(=O)OC7)CC[C@]65O)C4)O[C@@H]3C)O[C@@H]2C)C[C@H](O)[C@@H]1O` [Digitoxin]: the “inhibition of cell viability” value was 0.981 (active).

With `O=c1ccc2cc3ccoc3cc2o1` [Psoralen], the “inhibition of cell viability” value is -0.0315.

For the compound `COc1ccc(-c2cc(=O)c3c(OC)c(OC)c(OC)c(OC)c3o2)cc1` [Tangeretin], the “inhibition of cell viability” value was 0.299.

In the case of `C=C1C(=O)O[C@@H]2C[C@@]3(C)CCCC(=C)[C@@H]3C[C@H]12` [Isoalantolactone], the “inhibition of cell viability” value was 0.867 (active).

Regarding `Cc1ncc(CO)c(CO)c1O` [Pyridoxine hydrochloride], the “inhibition of cell viability” value was 0.171.

With `CC(C)(S)[C@@H](N)C(=O)O` [Artamine], the “inhibition of cell viability” value was 0.0772.

Regarding `Nc1nc(=O)c2nc(CNc3ccc(C(=O)N[C@@H](CCC(=O)O)C(=O)O)cc3)cnc2[nH]1` [Folic acid], the “inhibition of cell viability” value is -0.206.

As for `C[C@H]1O[C@@H](O[C@H]2CC[C@@]3(C)[C@@H](CC[C@]4(C)[C@@H]3C=C[C@]35OC[C@@]6(CCC(C)(C)C[C@H]63)[C@@H](O)C[C@]54C)[C@]2(C)CO)[C@H](O)[C@@H](O[C@@H]2O[C@H](CO)[C@@H](O)[C@H](O)[C@H]2O)[C@H]1O` [Saikosaponin A], the “inhibition of cell viability” value is 1 (active).

Turning to `N[C@@H](Cc1cc(I)c(O)c(I)c1)C(=O)O` [3,5-Diiodotyrosine Dihydrate], the “inhibition of cell viability” value was 0.24.

Consider `COc1ccc([C@@H]2CC(=O)c3c(O)cc(O)cc3O2)cc1O` [Hesperetin], for which the “inhibition of cell viability” value was -0.0748.

Consider `O=C1c2c(O)cccc2C([C@@H]2O[C@H](CO)[C@@H](O)[C@H](O)[C@H]2O)c2cc(CO)cc(O)c21` (some centres not stated) [Aloin], for which the “inhibition of cell viability” value was -0.014.

In the case of `Cn1c(=O)c2c(ncn2C)n(C)c1=O` [Caffeine], the “inhibition of cell viability” value was 0.0548.

`COc1cc(C(C)=O)ccc1O` [Acetovanillone]: the “inhibition of cell viability” value is 0.213.

Consider `NC[C@@H]1O[C@H](O[C@H]2[C@@H](O)[C@H](O[C@@H]3[C@@H](O)[C@H](N)C[C@H](N)[C@H]3O[C@H]3O[C@H](CO)[C@@H](O)[C@H](O)[C@H]3N)O[C@@H]2CO)[C@H](N)[C@@H](O)[C@@H]1O` [Paromomycin Sulfate], for which the “inhibition of cell viability” value was -0.0298.

Turning to `COc1cc(-c2oc3cc(O)cc(O)c3c(=O)c2O)ccc1O` [Isorhamnetin], the “inhibition of cell viability” value is -0.0139.

Take `C[C@@]12C[C@@]3(O)O[C@@H](O1)[C@]1(COC(=O)c4ccccc4)[C@H]3C[C@@]12O[C@@H]1O[C@H](CO)[C@@H](O)[C@H](O)[C@H]1O` [Paeoniflorin]: the “inhibition of cell viability” value was 0.068.

As to `C[C@H]1[C@H](C)CC[C@]2(C(=O)O[C@@H]3O[C@H](CO[C@@H]4O[C@H](CO)[C@@H](O[C@@H]5O[C@H](C)[C@H](O)[C@@H](O)[C@H]5O)[C@H](O)[C@H]4O)[C@@H](O)[C@H](O)[C@H]3O)CC[C@]3(C)C(=CC[C@@H]4[C@@]5(C)C[C@@H](O)[C@H](O)[C@@](C)(CO)[C@@H]5CC[C@]43C)[C@H]12` [Asiaticoside], the “inhibition of cell viability” value was 0.145.

As for `O=C(O)CCC(=O)O` [Succinic acid], the “inhibition of cell viability” value is 0.0297.

With `COC(=O)C1=CO[C@@H](O)[C@@H]2C(CO)=CC[C@H]12` [Genipin], the “inhibition of cell viability” value is 0.135.

As to `CC1(C)CCC[C@](C)([C@H]2CC[C@]3(C)[C@@H]2[C@H](O)C[C@@H]2[C@@]4(C)CC[C@H](O)C(C)(C)[C@@H]4CC[C@]23C)O1` [Panaxadiol], the “inhibition of cell viability” value is -0.0255.

For `COc1cc(CO)ccc1O` [Vanillyl Alcohol], the “inhibition of cell viability” value was -0.235.

For `CC(C)C[C@@H](NC(=O)[C@H](C)NC(=O)CNC(=O)[C@@H](NC=O)C(C)C)C(=O)N[C@@H](C)C(=O)N[C@@H](C(=O)N[C@H](C(=O)N[C@H](C(=O)N[C@@H](Cc1c[nH]c2ccccc12)C(=O)N[C@H](CC(C)C)C(=O)N[C@@H](Cc1c[nH]c2ccccc12)C(=O)N[C@H](CC(C)C)C(=O)N[C@@H](Cc1c[nH]c2ccccc12)C(=O)N[C@H](CC(C)C)C(=O)N[C@@H](Cc1c[nH]c2ccccc12)C(=O)NCCO)C(C)C)C(C)C)C(C)C` [Gramicidin], the “inhibition of cell viability” value is 0.981 (active).

As to `CC1(C)O[C@H]2CC(=O)OC[C@]23[C@H]2CC[C@@]4(C)[C@H](c5ccoc5)OC(=O)[C@H]5O[C@]54[C@]2(C)C(=O)C[C@@H]13` [Limonin], the “inhibition of cell viability” value is -0.0414.

Turning to `O[C@H]1[C@H]2c3cc4c(cc3CN3CCC(=C[C@@H]1O)[C@H]23)OCO4` [Lycorine chloride], the “inhibition of cell viability” value was 0.931 (active).

With `CC(=O)OC(C)C(C)C(=O)OCC12C3CC(C)(C)[C@H](O[C@@H]1C[C@]1(C)C3=CCC3C4(C)CCC(O[C@@H]5O[C@H](C(=O)O)[C@@H](O[C@H]6O[C@H](CO)[C@@H](O)[C@H](O)[C@H]6O)[C@H](O)[C@H]5O[C@@H]5OC[C@@H](O)[C@H](O)[C@H]5O)[C@](C)(CO)C4CCC31C)C2O` (some centres not stated) [Sodium Aescinate], the “inhibition of cell viability” value was 0.524 (active).

`O=C(O)CCCCCCCC(=O)O` [Azelaic acid]: the “inhibition of cell viability” value is 0.133.

For `C=C[C@H]1[C@H](O[C@@H]2O[C@H](CO)[C@@H](O)[C@H](O)[C@H]2O)OC=C2C(=O)OCC[C@]21O` [Swertiamarin], the “inhibition of cell viability” value was -0.0605.

As to `CO[C@H]1C[C@@H]2CC[C@@H](C)[C@@](O)(O2)C(=O)C(=O)N2CCCC[C@H]2C(=O)O[C@H]([C@H](C)C[C@@H]2CC[C@@H](O)[C@H](OC)C2)CC(=O)[C@H](C)/C=C(\C)[C@@H](O)[C@@H](OC)C(=O)[C@H](C)C[C@H](C)/C=C/C=C/C=C/1C` [Rapamycin (Sirolimus)], the “inhibition of cell viability” value was 0.76 (active).

As for `O=C1C[C@@H](c2ccc(O)cc2)Oc2cc(O)cc(O)c21` [Naringenin], the “inhibition of cell viability” value was -0.726.

Turning to `Nc1nc(=O)c2c([nH]1)NCC(CNc1ccc(C(=O)N[C@@H](CCC(=O)O)C(=O)O)cc1)N2C=O` (some centres not stated) [Calcium folinate], the “inhibition of cell viability” value is 0.028.

`O=C(O)c1cc(O)c2c(c1)[C@H]([C@H]1c3cc(C(=O)O)cc(O)c3C(=O)c3c(O[C@@H]4O[C@H](CO)[C@@H](O)[C@H](O)[C@H]4O)cccc31)c1cccc(O[C@@H]3O[C@H](CO)[C@@H](O)[C@H](O)[C@H]3O)c1C2=O` [Sennoside A]: the “inhibition of cell viability” value is 0.0197.

Turning to `O=C(O)CCCCCCCC(O)C(O)CCCCCCO` (configuration not stated) [Aleuritic Acid], the “inhibition of cell viability” value was -0.54.

On to `C=C[C@](C)(O)CC[C@@H]1[C@@]2(C)CCCC(C)(C)[C@@H]2CC[C@@]1(C)O` [Sclareol], for which the “inhibition of cell viability” value is 0.318.

Regarding `C/C=C1\[C@H]2C=C(C)C[C@]1(N)c1ccc(=O)[nH]c1C2` [(-)-Huperzine A (HupA)], the “inhibition of cell viability” value was 0.178.

Consider `NCCCS(=O)(=O)O` [Homotaurine], for which the “inhibition of cell viability” value is 0.357.

Consider `NC[C@H]1O[C@H](O[C@H]2[C@H](O)[C@@H](O[C@H]3O[C@H](CO)[C@@H](O)[C@H](N)[C@H]3O)[C@H](N)C[C@@H]2N)[C@H](N)C[C@@H]1O` [Tobramycin], for which the “inhibition of cell viability” value was -0.0866.

In the case of `CNC1CCCN(c2c(F)cc3c(=O)c(C(=O)O)cn(C4CC4)c3c2OC)C1` (configuration not stated) [Balofloxacin], the “inhibition of cell viability” value is 0.118.

Turning to `CC1(C)CCC[C@]2(C)[C@H]3CC(=O)O[C@]3(C)CC[C@@H]12` [Sclareolide], the “inhibition of cell viability” value is 0.206.

With `O=C(O)c1cc(O)ccc1O` [Gentisic acid], the “inhibition of cell viability” value is -0.166.

For `O=c1c(-c2ccc(O)cc2)coc2cc(O)ccc12` [Daidzein], the “inhibition of cell viability” value was 0.0274.

In the case of `Cc1cc(O)cc(O[C@@H]2O[C@H](CO)[C@@H](O)[C@H](O)[C@H]2O)c1` [Orcinol glucoside], the “inhibition of cell viability” value is 0.0244.

As to `C[C@H](O)[C@H]1CC[C@H]2[C@@H]3CC[C@@H]4C[C@H](O)CC[C@]4(C)[C@H]3CC[C@]12C` [5Beta-Pregnane-3Alpha,20alpha-Diol], the “inhibition of cell viability” value was -0.113.

Turning to `O=C(/C=C/c1ccc(O)c(O)c1)O[C@@H]1C[C@](O)(C(=O)O)C[C@@H](O)[C@H]1O` [Chlorogenic Acid], the “inhibition of cell viability” value is 0.162.

`O=C1c2ccccc2C(=O)c2c1ccc(O)c2O` [Alizarin]: the “inhibition of cell viability” value was 0.344.

For `COc1cc2c(c(OC)c1OC)-c1c(cc3c(c1OC)OCO3)CC(C)C(C)C2` (configuration not stated) [Schizandrin B], the “inhibition of cell viability” value was -0.0395.

With `COc1ccc([C@@H]2CC(=O)c3c(O)cc(O[C@@H]4O[C@H](CO[C@@H]5O[C@@H](C)[C@H](O)[C@@H](O)[C@H]5O)[C@@H](O)[C@H](O)[C@H]4O)cc3O2)cc1O` [Hesperidin], the “inhibition of cell viability” value is 0.0198.

`CN[C@@H]1[C@H](O)[C@H](NC)[C@H]2O[C@@]3(O)C(=O)C[C@@H](C)O[C@H]3O[C@@H]2[C@H]1O` [Spectinomycin dihydrochloride]: the “inhibition of cell viability” value is 0.186.

Regarding `N[C@@H](Cc1c[nH]c2ccccc12)C(=O)O` [L-Tryptophan], the “inhibition of cell viability” value is -0.199.

As to `Cc1ncc(CO)c(CO)c1O` [Pyridoxine], the “inhibition of cell viability” value was 0.0231.

Take `COc1cc(C=O)ccc1OC(C)=O` [Acetylvanillin]: the “inhibition of cell viability” value is -0.295.

As to `O=C1C[C@@H](c2ccccc2)Oc2cc(O)cc(O)c21` [Pinocembrin], the “inhibition of cell viability” value is -0.374.
